Data taken from PubChem BioAssay AID2013 (Sanford-Burnham Center for Chemical Genomics, 2009).
About 370 (0.13%) of roughly 290,000 compounds were called active.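 How the source made its calls: active means spots per cell inhibited over 60%, with over 100 cells counted and total cytoplasm intensity under 500,000; inconclusive means wells with under 100 cells, flagged as likely toxic; inactive means the rest.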 Shown is part of a subset that was picked to be rich in actives. Potency and affinity values are given separately.

molecular target: G-protein coupled receptor 55 (Homo sapiens) (UniProt Q9Y2T6); experiment: inhibition of LPI-stimulated GPR55 beta-arrestin translocation – imaging, U2OS, beta-arrestin-GFP, LPI agonist, primary screen (AID 2013); details: LPI antagonism, at 10 µM, hits give high values;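 further: U2OS cells stably carrying GPR55 and arrestin-GFP stimulated by 5 µM LPI near EC80; imaged beta-arrestin-GFP aggregate spots per cell after agonist stimulation; plate controls were LPI-stimulated DMSO wells for no effect and DMSO wells without LPI for full effect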
Sequence (Q9Y2T6 whole entry, looked up): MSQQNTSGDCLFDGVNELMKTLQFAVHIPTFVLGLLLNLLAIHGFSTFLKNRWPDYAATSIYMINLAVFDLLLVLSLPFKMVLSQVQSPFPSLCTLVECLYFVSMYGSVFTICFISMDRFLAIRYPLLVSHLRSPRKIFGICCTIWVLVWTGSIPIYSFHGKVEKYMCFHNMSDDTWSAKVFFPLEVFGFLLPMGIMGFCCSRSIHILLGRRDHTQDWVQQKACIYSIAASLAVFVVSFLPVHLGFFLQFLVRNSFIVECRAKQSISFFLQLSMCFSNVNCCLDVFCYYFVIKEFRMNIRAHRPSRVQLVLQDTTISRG

Row | SMILES | inhibition
1 | COC(=O)C1=C(C)N(CC2CC2)C(=NCc2cc(OC)c(OC)c(OC)c2)N[C@H]1c1ccccc1 | -3% (inactive)
2 | O=[N+]([O-])c1ccc(S(=O)(=O)NCCN2CCOCC2)cc1 | 11.3% (inactive)
3 | Cc1nn(-c2ccccc2)c2[nH]c(=O)c(CNCc3ccc4c(c3)OCO4)cc12 | -26.6% (inactive)
4 | O=S(=O)(c1ccc(F)cc1)N1CCCc2ccccc21 | 93.9% (active)
5 | CC(NC(=O)Cn1nc(C(=O)O)c2ccccc2c1=O)C12CC3CC(CC(C3)C1)C2 (stereo not given) | -2.7% (inactive)
6 | COc1ccc(NC(=O)CN2CCN(C3c4ccccc4-c4ccccc43)CC2)cc1 | 9.6% (inactive)
7 | Cc1ccc(OCCCn2ccnc2)c([N+](=O)[O-])c1 | 11.8% (inactive)
8 | COc1ccc2cc(C(=O)CS(=O)(=O)c3ccccc3)c(=O)oc2c1 | -4.7% (inactive)
9 | Cc1cccc(NC(=O)C2CC(O)CN2C(=O)Oc2ccccc2)c1 (stereo not given) | 2.6% (inactive)
10 | NC(=O)C1(N2CCCCC2)CCN(C2CC(=O)NC2=O)CC1 (stereo not given) | 9.8% (inactive)
11 | COc1cc(CNCCO)cc(Cl)c1OCc1ccc(Cl)cc1Cl | 83.3% (active)
12 | N=C1SCC(=O)N1c1ncc(Cc2ccccc2Cl)s1 | 38% (inactive)
13 | COc1ccc(N(CC(=O)Nc2cc(C)ccc2C)S(=O)(=O)c2c(C)nn(C)c2C)cc1 | 10% (inactive)
14 | CC1=CC(c2ccc(Cl)cc2)n2nc(NC(=O)c3ccccc3)nc2N1 (stereo not given) | 5.1% (inactive)
15 | Cc1ccc(S(C)(=O)=NS(=O)(=O)c2cccc3nsnc23)cc1 (stereo not given) | 5% (inactive)
16 | COc1ccc(S(=O)(=O)N2CCCCCC2)cc1N(C)S(=O)(=O)c1ccc(Cl)cc1 | 18.7% (inactive)
17 | COc1cc(OC)cc(C(=O)N2CCN(C(=O)c3cccs3)CC2)c1 | -11.9% (inactive)
18 | CCn1cnc2c1c(=O)n(Cc1ccc(C(=O)OC)cc1)c(=O)n2Cc1ccccc1 | 6% (inactive)
19 | O=c1[nH]c(Cc2ccccc2)nc2scc(-c3ccccc3)c12 | -0.4% (inactive)
20 | O=C(Nc1ccc(-n2cnnn2)cc1)C(c1ccccc1)c1ccccc1 | 6.3% (inactive)
21 | Cc1ccc(N2C(=O)C3CCCN3C2=S)cc1C (stereo not given) | 3.3% (inactive)
22 | Cc1cc(C)n(/C(=C\N(C)C)C(=O)c2ccc(Cl)cc2)n1 | 6.9% (inactive)
23 | CC(c1nnnn1C(C)(C)C)N(Cc1cccnc1)Cc1ccccc1Cl (stereo not given) | 11.1% (inactive)
24 | COc1cccc(NC(=O)C(=O)N/N=C/c2ccc3c(c2)OCO3)c1 | 14.8% (inactive)

Row | SMILES | inhibition
25 | CC(=O)Nc1ccc(S(=O)(=O)NNC(=O)C2CCCCC2)cc1 | 0.1% (inactive)
26 | O=C(COc1cccc2cccnc12)N/N=C1\SCC(=O)N1CCc1ccccc1 | 14.1% (inactive)
27 | CC1=CC(C)(C)N2C(=O)C3(NCCc4c3[nH]c3ccccc43)c3cc(C)cc1c32 (stereo not given) | 6.1% (inactive)
28 | CCc1nnc(NS(=O)(=O)c2ccc(NC(=O)/C=C/C(=O)O)cc2)s1 | 6.6% (inactive)
29 | N=c1c(C(=O)NC2CCCC2)cc2c(=O)n3ccccc3nc2n1C1CCCC1 | 8.6% (inactive)
30 | COc1ccc(-c2csc(-n3ncc(C(=O)O)c3C(F)(F)F)n2)cc1 | 0.6% (inactive)
31 | COc1ccc(C(=O)C2CCCN(Cc3cn(C)nc3-c3ccccc3)C2)cc1F (stereo not given) | 4.8% (inactive)
32 | COc1ccccc1NS(=O)(=O)c1cccc(NC(=S)NCCN2CCOCC2)c1 | 0.8% (inactive)
33 | Cc1ccc(SCC(=O)Nc2cccc(-c3nnc(-c4ccco4)o3)c2)cc1 | 23.1% (inactive)
34 | COc1ccc(-n2cnnc2SCC(=O)Nc2ccc(C(N)=O)cc2)cc1 | -2.8% (inactive)
35 | CCCCn1c(N)c(-c2nc3ccccc3o2)c2c([N+](=O)[O-])nn(CC)c(=O)c21 | 4.8% (inactive)
36 | O=C(CSc1nc2ccccc2c(=O)[nH]1)N1CCN(S(=O)(=O)c2ccccc2)CC1 | 2.8% (inactive)
37 | CCC(C)(C)n1nnnc1C(c1cccc(C#N)c1)N1CCN(c2cc(C)ccc2C)CC1 (stereo not given) | 2.5% (inactive)
38 | COc1ccc(NC(=O)Cc2c(Cl)cccc2Cl)cn1 | 9% (inactive)
39 | N=c1c2c3c(sc2ncn1CCN1CCOCC1)CCCC3 | 18.2% (inactive)
40 | O=C(NCc1ccccn1)c1ccc2nc(C3CCCCC3)oc2c1 | -4.5% (inactive)
41 | O=C(CN(C(=O)CCC(=O)Nc1nccs1)c1ccc(F)cc1)NCC1CCCO1 (stereo not given) | 15% (inactive)
42 | O=C(O)C1C(C(=O)O)C1(c1ccccc1)c1ccccc1 (stereo not given) | -6.8% (inactive)
43 | O=C(COC(=O)c1cc(=O)[nH]c(=O)[nH]1)Nc1cccc(S(=O)(=O)N2CCCCC2)c1 | -7.4% (inactive)
44 | Cc1ccccc1NC(=O)CCS(=O)(=O)c1cccc2nonc12 | 2.7% (inactive)
45 | c1coc(CN(Cc2cccs2)Cc2nnnn2C2CCCCC2)c1 | 25.9% (inactive)
46 | COc1ccc(-c2c(-c3ccc(O)cc3O)n[nH]c2C)cc1OC | 7% (inactive)
47 | COc1ccccc1NC(=O)CN1CCN(CC(=O)Nc2cc(NC(C)=O)ccc2OC)CC1 | -4.4% (inactive)
48 | CCOC(=O)c1c(CN(C)C)n(-c2ccccc2)c2cc(Br)c(O)cc12 | 3.4% (inactive)

Row | SMILES | inhibition
49 | CC(=O)N1CCN(c2ccc(NC(=O)c3ccc([N+](=O)[O-])cc3Cl)cc2)CC1 | 3.5% (inactive)
50 | O=C(O)c1ccc(C2(c3ccc(C(=O)O)cc3)OC(=O)c3ccccc32)cc1 | -10.8% (inactive)
51 | O=C(Cc1coc2ccc3ccccc3c12)NC1CCCc2ccccc21 (stereo not given) | -1.1% (inactive)
52 | Cc1ccc(N2CN(CCc3ccccc3)CNC2=S)cc1 | 5% (inactive)
53 | COc1cc(Br)c(-c2sc(Nc3ccccc3)n[n+]2-c2ccccc2)cc1OC | 40.4% (inactive)
54 | Cc1ccccc1CN(C)CC(=O)Nc1ccccc1Oc1ccccc1 | 52.5% (inactive)
55 | CCOC(=O)C(C(=O)OCC)c1cc(Br)c2noc3c2c1C(=O)c1ccccc1-3 | -10.2% (inactive)
56 | O=C1C=CC(=O)N1Cc1ccccc1 | -45% (inactive)
57 | Clc1nc(CN2CCOCC2)nc2sc3c(c12)CCC3 | 19% (inactive)
58 | Cc1cnc(NC(=O)NCC2CCCC(CNC(=O)Nc3ncc(C)s3)C2)s1 (stereo not given) | -6.9% (inactive)
59 | CC1(C)CC(=O)C(CC(=O)Nc2ccc(S(N)(=O)=O)cc2)=C(O)C1 | 2.1% (inactive)
60 | Cc1[nH]n(C(N)=S)c(=O)c1N=Nc1ccccc1C(F)(F)F | 7.7% (inactive)
61 | O=C(NNc1c(Cl)cccc1Cl)c1ccno1 | 5% (inactive)
62 | Cc1ccc(C(c2nnnn2C2CCCCC2)N2CCc3ccccc32)cc1 (stereo not given) | 4.6% (inactive)
63 | CC(=O)N1c2ccccc2CCc2ccc(N)cc21 | 8% (inactive)
64 | CC1(c2ccc([N+](=O)[O-])cc2)CC(C)(C)N(C(=O)c2ccccc2)c2ccccc21 (stereo not given) | 11.2% (inactive)
65 | CCOC(=O)CC(NC(=O)CCS(=O)(=O)c1ccc2c(c1)n(C)c(=O)c(=O)n2C)c1ccc(C)cc1 (stereo not given) | 10.2% (inactive)
66 | Cc1ccccc1C(=O)NC(=S)NCCC1=CCCCC1 | 1% (inactive)
67 | Cc1ccc(S(=O)(=O)NCCc2nnc3ccc(SCC(=O)Nc4nc5ccccc5s4)nn23)cc1 | -1.2% (inactive)
68 | NS(=O)(=O)c1ccc(Oc2ccc(S(N)(=O)=O)cc2)cc1 | -4.4% (inactive)
69 | N=c1n(CC(=O)c2cccc([N+](=O)[O-])c2)c2ccccc2n1Cc1ccccc1 | 28.3% (inactive)
70 | Cc1cc(NS(=O)(=O)c2ccc(NC(=O)C(C)Oc3ccc(C(C)C)cc3)cc2)no1 (stereo not given) | -4.7% (inactive)
71 | S=C(Nc1cccc(Cl)c1)Nc1ccccc1Oc1ccccc1 | 8.7% (inactive)
72 | CCCCOC(=O)CSC(=S)N(C)Cc1cccs1 | -12.9% (inactive)

Row | SMILES | inhibition
73 | O=C(CC12CC3CC(CC(C3)C1)C2)NCc1ccco1 | 11.3% (inactive)
74 | COc1ccc(C)cc1Nc1n[n+](-c2ccccc2)c(-c2ccc(C(=O)O)cc2)s1 | 4.6% (inactive)
75 | Nc1nc(C23CC4CC(CC(Cl)(C4)C2)C3)cs1 | -9.3% (inactive)
76 | COc1ccc(/C=N/NC(=O)c2cc(C34CC5CC(CC(C5)C3)C4)[nH]n2)cc1O | 49.4% (inactive)
77 | COc1ccc(C(CCNC(C)c2ccccc2)c2ccc(F)cc2)cc1 (stereo not given) | 29.1% (inactive)
78 | Fc1ccc2[nH]c3c(N4CCN(c5ccccc5)CC4)ncnc3c2c1 | -5.9% (inactive)
79 | COc1ccc(-n2ncc3c(=O)n(CC(=O)Nc4ccc5c(c4)OCCO5)cnc32)cc1 | 0.6% (inactive)
80 | CCCC(=O)NC(c1ccccc1Cl)c1ccc2cccnc2c1O (stereo not given) | 11.4% (inactive)
81 | N#C/C(=C/c1cn[nH]c1-c1ccc(Br)cc1)C(=O)O | 3% (inactive)
82 | CCNc1cc(Nc2c(C)n(C)n(-c3ccccc3)c2=O)c([N+](=O)[O-])c2nonc12 | 3.6% (inactive)
83 | Cc1cccc(C(=O)N(CCc2ccccc2)Cc2ccccc2)c1[N+](=O)[O-] | 14% (inactive)
84 | O=[N+]([O-])c1c(Nc2cccc(O)c2)cc(Cl)c2nonc12 | 77.1% (active)
85 | CC(C)(C)c1ccc(CN(Cc2ccco2)Cc2nnnn2C2CCCC2)cc1 | 19.2% (inactive)
86 | CCS(=O)(=O)Nc1ccc(Cc2ccncc2)cc1 | -1.6% (inactive)
87 | Cc1ccccc1N1CCN(C(=O)C2CCC(=O)N(C3CCCC3)C2)CC1 (stereo not given) | 5.6% (inactive)
88 | Nn1c(SCC(=O)Nc2ccc(F)cc2)nnc1-c1cccnc1 | 16.8% (inactive)
89 | c1ccc(-c2nc(N3CCN(c4ccccc4)CC3)nc(-n3ccnc3)n2)cc1 | 24.6% (inactive)
90 | CCOC(=O)c1c(CSC(=N)N)n(-c2ccc(Br)cc2)c2cc(Br)c(OC(C)=O)cc12 | 89.3% (active)
91 | C/C(CC(=O)N1CCN(C=O)CC1)=N\NC(=O)c1cc2ccccc2cc1O | 5.8% (inactive)
92 | CCOc1ccc(/C=N/n2c(-c3ccccc3)n[nH]c2=S)cc1 | -1.8% (inactive)
93 | Cc1ccc(OCC(=O)N/N=C/C=C/c2ccco2)cc1C | -3.3% (inactive)
94 | CCn1cnc2sc(C(=O)Oc3cccc(C)c3)c(C)c2c1=O | -14% (inactive)
95 | CCOCCc1nn2c(=O)cc(CSCC(=O)Nc3ccc(OC)cc3)nc2s1 | 16.4% (inactive)
